# Tests used:
# Assay in all cases: DAPPL (digital affinity profiling via proximity ligation, sequencing); 10 mM Tris-HCl pH 7.5, 50 mM NaCl, 1 mM DTT, 4% glycerol, room temperature, 30 min; GST-TFs on glutathione beads, 16-mer random dsDNA library, 0.1% formaldehyde crosslink after washing; high values mean tight binding
# [1] = target: T1, FEV (Homo sapiens, UniProt Q99581 1-238); conditions: protein: recombinant; tags: N-terminal GST; dsDNA, one strand shown
# T1 sequence: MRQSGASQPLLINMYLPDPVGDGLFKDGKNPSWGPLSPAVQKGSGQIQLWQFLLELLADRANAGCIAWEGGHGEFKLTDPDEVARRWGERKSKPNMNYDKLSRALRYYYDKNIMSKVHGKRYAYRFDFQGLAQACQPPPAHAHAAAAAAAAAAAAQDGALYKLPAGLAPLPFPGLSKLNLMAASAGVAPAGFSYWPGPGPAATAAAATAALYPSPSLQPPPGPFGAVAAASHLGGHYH
# Procedure, shortened: (§1)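 Binding signal is each hexamer's read frequency for a factor divided by its frequency in the tag-only sample. The factors were GST-fused human transcription factors from yeast, captured on glutathione beads, DNA-barcoded and pooled with that sample. Pools were incubated with 200 nmole of a random double-stranded 16-mer DNA library in Tris/NaCl/DTT/glycerol buffer at room temperature for 30 min, then washed, crosslinked with 0.1% formaldehyde, proximity-ligated with BsaI/T4 ligase (1 h, 37 °C), PCR-amplified and sequenced on an Illumina NextSeq500.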
# [2] = target: ETV5 (Homo sapiens, UniProt P41161 1-510); conditions: protein: recombinant; tags: N-terminal GST; dsDNA, one strand shown
# Procedure, shortened: as §1
# [3] = target: HSF1 (Homo sapiens, UniProt Q00613 1-529); conditions: protein: recombinant; tags: N-terminal GST; chain copies: 3; dsDNA, one strand shown
# Procedure, shortened: as §1
# [4] = target: ELF4 (Homo sapiens, UniProt Q99607 1-663); conditions: protein: recombinant; tags: N-terminal GST; dsDNA, one strand shown
# Procedure, shortened: as §1
# [5] = target: T2, ELK4 (Homo sapiens, UniProt P28324-2 1-405); conditions: protein: recombinant; tags: N-terminal GST; dsDNA, one strand shown
# T2 sequence: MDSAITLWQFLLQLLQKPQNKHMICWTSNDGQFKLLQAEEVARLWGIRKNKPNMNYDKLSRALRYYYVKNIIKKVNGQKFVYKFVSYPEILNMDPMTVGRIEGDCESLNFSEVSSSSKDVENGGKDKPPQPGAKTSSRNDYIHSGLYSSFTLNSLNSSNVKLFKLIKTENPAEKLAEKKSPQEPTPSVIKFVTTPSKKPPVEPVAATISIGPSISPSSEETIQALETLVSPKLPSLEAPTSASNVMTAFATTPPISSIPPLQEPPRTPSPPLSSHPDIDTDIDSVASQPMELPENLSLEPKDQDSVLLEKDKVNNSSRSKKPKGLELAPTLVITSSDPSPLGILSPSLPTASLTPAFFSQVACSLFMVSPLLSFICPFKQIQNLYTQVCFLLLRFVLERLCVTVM
# Procedure, shortened: as §1
# [6] = target: T3, ETV2 (Homo sapiens, UniProt O00321 1-342); conditions: protein: recombinant; tags: N-terminal GST; dsDNA, one strand shown
# T3 sequence: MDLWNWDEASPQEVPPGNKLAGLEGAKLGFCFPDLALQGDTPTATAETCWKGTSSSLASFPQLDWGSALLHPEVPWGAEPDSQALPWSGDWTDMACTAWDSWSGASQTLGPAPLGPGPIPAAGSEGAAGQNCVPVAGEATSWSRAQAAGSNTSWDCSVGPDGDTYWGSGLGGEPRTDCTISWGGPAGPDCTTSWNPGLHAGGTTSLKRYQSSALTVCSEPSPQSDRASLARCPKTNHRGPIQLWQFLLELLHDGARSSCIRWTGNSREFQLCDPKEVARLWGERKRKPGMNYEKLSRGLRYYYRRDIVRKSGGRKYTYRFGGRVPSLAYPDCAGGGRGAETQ
# Procedure, shortened: as §1
# [7] = target: T4, ELF3 (Homo sapiens, UniProt P78545 1-371); conditions: protein: recombinant; tags: N-terminal GST; dsDNA, one strand shown
# T4 sequence: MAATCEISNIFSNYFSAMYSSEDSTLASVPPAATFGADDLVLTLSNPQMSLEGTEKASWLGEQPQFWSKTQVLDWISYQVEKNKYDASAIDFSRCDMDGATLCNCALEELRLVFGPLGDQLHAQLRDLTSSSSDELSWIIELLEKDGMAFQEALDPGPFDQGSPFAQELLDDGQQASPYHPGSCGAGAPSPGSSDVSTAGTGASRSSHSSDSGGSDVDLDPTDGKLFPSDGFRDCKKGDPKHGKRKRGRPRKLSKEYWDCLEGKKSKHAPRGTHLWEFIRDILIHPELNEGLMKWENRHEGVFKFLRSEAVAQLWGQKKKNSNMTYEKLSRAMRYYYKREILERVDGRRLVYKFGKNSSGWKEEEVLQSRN
# Procedure, shortened: as §1
# [8] = target: CRX (Homo sapiens, UniProt O43186 1-299); conditions: protein: recombinant; tags: N-terminal GST; dsDNA, one strand shown
# Procedure, shortened: as §1
# [9] = target: ETV1 (Homo sapiens, UniProt P50549 1-477); conditions: protein: recombinant; tags: N-terminal GST; dsDNA, one strand shown
# Procedure, shortened: as §1
# [10] = target: T5, ERF (Homo sapiens, UniProt P50548 1-548); conditions: protein: recombinant; tags: N-terminal GST; dsDNA, one strand shown
# T5 sequence: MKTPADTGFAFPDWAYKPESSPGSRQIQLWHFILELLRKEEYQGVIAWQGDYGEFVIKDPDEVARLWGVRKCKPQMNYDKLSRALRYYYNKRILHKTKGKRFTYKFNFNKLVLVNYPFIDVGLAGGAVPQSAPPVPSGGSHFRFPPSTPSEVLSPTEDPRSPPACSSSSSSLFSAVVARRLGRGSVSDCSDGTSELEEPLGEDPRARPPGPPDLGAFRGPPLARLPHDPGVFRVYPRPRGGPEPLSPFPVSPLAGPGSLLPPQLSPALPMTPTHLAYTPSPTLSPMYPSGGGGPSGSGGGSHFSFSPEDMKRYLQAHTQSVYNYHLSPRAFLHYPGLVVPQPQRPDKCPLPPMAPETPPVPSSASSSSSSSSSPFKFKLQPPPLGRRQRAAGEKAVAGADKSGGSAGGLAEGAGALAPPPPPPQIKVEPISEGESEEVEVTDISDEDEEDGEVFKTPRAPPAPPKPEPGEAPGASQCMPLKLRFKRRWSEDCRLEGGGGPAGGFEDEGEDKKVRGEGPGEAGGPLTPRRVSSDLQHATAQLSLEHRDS
# Procedure, shortened: as §1
# [11] = target: T6, ETV3L (Homo sapiens, UniProt Q6ZN32 1-361); conditions: protein: recombinant; tags: N-terminal GST; dsDNA, one strand shown
# T6 sequence: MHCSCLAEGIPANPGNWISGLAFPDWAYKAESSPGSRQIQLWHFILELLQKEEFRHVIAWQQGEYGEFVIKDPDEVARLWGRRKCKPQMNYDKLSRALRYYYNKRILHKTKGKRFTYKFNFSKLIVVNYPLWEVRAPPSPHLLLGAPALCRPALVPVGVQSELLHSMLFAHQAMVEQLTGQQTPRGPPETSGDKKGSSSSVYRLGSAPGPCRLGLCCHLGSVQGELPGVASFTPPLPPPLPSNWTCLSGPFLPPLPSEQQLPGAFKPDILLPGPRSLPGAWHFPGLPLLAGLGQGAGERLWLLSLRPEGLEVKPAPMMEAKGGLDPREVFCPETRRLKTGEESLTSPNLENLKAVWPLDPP
# Procedure, shortened: as §1
# [12] = target: T7, ETS2 (Homo sapiens, UniProt P15036 1-469); conditions: protein: recombinant; tags: N-terminal GST; dsDNA, one strand shown
# T7 sequence: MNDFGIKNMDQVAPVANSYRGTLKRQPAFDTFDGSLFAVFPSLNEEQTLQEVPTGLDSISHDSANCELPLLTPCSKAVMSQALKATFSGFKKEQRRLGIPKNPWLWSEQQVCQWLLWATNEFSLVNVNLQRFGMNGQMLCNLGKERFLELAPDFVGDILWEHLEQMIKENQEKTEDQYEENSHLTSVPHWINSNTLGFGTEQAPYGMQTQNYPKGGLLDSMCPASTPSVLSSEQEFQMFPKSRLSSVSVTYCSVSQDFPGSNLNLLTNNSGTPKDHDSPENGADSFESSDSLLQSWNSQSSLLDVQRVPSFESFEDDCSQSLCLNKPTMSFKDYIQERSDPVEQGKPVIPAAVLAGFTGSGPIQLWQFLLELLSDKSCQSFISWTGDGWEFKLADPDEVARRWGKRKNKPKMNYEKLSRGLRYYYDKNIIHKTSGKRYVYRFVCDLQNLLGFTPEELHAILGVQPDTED
# Procedure, shortened: as §1
# [13] = target: T8, SPDEF (Homo sapiens, UniProt O95238 1-335); conditions: protein: recombinant; tags: N-terminal GST; dsDNA, one strand shown
# T8 sequence: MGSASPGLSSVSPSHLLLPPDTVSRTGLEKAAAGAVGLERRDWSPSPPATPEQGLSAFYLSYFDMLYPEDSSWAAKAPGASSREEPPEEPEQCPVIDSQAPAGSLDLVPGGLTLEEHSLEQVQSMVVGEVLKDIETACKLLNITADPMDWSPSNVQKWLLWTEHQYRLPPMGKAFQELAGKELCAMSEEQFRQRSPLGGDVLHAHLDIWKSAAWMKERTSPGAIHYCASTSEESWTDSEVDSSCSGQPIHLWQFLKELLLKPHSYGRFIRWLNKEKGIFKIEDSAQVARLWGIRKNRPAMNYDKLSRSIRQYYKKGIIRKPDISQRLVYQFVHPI
# Procedure, shortened: as §1
# [14] = target: T9, ETV7 (Homo sapiens, UniProt Q9Y603 1-341); conditions: protein: recombinant; tags: N-terminal GST; dsDNA, one strand shown
# T9 sequence: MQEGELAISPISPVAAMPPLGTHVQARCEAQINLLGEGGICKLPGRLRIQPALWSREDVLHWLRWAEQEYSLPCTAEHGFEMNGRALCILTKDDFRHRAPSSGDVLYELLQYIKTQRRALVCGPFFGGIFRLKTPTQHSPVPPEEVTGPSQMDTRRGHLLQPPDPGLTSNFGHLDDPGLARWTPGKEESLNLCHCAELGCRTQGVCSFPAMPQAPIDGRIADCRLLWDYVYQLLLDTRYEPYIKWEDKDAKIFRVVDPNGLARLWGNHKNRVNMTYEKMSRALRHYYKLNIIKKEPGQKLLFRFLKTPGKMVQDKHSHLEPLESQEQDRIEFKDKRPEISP
# Procedure, shortened: as §1
# [15] = target: T10, ETV3 (Homo sapiens, UniProt P41162-2 1-143); conditions: protein: recombinant; tags: N-terminal GST; dsDNA, one strand shown
# T10 sequence: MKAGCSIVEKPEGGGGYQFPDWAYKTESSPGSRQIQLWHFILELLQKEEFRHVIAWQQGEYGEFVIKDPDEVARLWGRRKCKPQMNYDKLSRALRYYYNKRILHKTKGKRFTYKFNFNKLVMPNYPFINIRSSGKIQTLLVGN
# Procedure, shortened: as §1
# Chain of CRX (O43186 whole entry): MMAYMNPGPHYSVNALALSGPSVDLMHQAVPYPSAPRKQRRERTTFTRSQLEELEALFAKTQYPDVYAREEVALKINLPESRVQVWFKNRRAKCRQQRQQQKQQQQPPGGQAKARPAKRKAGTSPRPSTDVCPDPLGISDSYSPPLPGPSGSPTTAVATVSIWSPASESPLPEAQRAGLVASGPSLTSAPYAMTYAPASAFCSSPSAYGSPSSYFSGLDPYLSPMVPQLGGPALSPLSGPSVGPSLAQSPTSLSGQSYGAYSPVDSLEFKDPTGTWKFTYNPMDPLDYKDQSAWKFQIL
# Chain of HSF1 (Q00613 whole entry): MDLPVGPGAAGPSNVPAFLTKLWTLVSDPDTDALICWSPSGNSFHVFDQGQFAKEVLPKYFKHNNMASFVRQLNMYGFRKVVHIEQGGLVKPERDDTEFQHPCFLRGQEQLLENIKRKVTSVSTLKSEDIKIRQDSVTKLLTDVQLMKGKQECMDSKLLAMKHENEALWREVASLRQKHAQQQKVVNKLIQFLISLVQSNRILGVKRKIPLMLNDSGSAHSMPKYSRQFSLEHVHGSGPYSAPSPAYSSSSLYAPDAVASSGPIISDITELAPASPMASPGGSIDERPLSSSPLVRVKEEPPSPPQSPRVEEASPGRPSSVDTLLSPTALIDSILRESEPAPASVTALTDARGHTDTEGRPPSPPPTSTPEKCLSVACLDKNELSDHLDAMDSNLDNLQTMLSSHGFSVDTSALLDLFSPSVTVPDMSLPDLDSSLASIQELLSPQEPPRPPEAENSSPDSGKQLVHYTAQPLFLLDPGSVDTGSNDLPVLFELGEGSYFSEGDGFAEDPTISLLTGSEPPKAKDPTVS
# Chain of ETV5 (P41161 whole entry): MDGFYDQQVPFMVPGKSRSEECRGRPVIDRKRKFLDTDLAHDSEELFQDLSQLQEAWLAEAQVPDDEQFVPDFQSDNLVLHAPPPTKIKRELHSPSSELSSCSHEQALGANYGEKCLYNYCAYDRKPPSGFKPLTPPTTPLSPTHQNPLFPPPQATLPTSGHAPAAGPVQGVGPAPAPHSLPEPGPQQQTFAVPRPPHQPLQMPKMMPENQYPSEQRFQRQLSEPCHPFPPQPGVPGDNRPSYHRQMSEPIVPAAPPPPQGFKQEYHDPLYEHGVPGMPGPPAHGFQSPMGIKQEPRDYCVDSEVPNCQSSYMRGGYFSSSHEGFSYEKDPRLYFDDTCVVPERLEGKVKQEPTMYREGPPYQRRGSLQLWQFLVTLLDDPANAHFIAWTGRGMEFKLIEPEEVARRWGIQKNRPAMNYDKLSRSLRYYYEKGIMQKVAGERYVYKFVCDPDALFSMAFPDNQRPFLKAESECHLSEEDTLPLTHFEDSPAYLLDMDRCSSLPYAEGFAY
# Chain of ETV1 (P50549 whole entry): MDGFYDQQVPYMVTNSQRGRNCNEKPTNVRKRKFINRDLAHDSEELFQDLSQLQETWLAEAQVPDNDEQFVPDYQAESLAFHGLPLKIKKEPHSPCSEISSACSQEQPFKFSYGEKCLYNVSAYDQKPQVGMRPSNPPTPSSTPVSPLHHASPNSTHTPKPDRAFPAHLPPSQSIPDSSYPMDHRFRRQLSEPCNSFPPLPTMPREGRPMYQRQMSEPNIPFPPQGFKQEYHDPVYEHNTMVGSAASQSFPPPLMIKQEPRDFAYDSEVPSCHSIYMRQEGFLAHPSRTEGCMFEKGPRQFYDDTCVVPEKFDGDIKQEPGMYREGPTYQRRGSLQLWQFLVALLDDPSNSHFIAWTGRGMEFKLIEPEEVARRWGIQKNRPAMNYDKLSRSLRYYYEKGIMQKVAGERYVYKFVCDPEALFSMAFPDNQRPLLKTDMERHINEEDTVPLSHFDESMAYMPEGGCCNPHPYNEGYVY
# Chain of ELF4 (Q99607 whole entry): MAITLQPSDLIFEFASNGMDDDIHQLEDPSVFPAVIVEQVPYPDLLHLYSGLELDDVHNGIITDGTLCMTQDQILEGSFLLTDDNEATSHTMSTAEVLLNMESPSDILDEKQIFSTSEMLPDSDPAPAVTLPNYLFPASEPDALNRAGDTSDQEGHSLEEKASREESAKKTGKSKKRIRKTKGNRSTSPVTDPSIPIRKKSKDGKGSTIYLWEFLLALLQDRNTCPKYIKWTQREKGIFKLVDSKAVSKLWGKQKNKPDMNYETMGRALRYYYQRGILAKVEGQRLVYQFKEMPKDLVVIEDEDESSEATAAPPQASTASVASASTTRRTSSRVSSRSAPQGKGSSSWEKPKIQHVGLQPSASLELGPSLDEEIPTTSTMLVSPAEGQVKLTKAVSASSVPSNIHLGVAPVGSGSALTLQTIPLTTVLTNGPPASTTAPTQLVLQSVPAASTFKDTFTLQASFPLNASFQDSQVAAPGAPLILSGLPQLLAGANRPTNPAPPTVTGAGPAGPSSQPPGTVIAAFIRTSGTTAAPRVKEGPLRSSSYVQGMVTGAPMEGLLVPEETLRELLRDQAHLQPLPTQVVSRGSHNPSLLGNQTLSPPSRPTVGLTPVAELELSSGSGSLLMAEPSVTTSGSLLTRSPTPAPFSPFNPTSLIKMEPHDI
sequence,measurement,setting,value
AGCTAA,binding signal,[1],"1.03 fold enrichment (6-mer frequency, TF over GST control)"
same,binding signal,[2],"1.06 fold enrichment (6-mer frequency, TF over GST control)"
same,binding signal,[3],"1.27 fold enrichment (6-mer frequency, TF over GST control)"
same,binding signal,[4],"1.14 fold enrichment (6-mer frequency, TF over GST control)"
same,binding signal,[5],"1.1 fold enrichment (6-mer frequency, TF over GST control)"
same,binding signal,[6],"1.01 fold enrichment (6-mer frequency, TF over GST control)"
same,binding signal,[7],"1.09 fold enrichment (6-mer frequency, TF over GST control)"
same,binding signal,[8],"1.65 fold enrichment (6-mer frequency, TF over GST control)"
same,binding signal,[9],"1.1 fold enrichment (6-mer frequency, TF over GST control)"
same,binding signal,[10],"1.1 fold enrichment (6-mer frequency, TF over GST control)"
same,binding signal,[11],"1.05 fold enrichment (6-mer frequency, TF over GST control)"
same,binding signal,[12],"1.15 fold enrichment (6-mer frequency, TF over GST control)"
same,binding signal,[13],"1.02 fold enrichment (6-mer frequency, TF over GST control)"
same,binding signal,[14],"1.1 fold enrichment (6-mer frequency, TF over GST control)"
same,binding signal,[15],"1.1 fold enrichment (6-mer frequency, TF over GST control)"

# Source: PMC7862700, “An all-to-all approach to the identification of sequence-specific readers for epigenetic DNA modifications on cytosine”
